Source: PubChem
MBD2 DNA inh: MBD2-methylated oligo binding inhibition; Q9UBB5; inhibition, % at 4.4 µM; actives 0.31% (n = 370,000); TR-FRET, MBD2 binding to methylated oligonucleotide; in the data active = inhibition above about 13%
LEDGF integ inh: blocks HIV-1 LEDGF/p75-dependent DNA integration; TR-FRET IN-LEDGF/p75 DNA integration, Eu/Cy5; inhibition, % at 3.7 µM; actives 0.64% (n = 370,000);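 active = inhibition above the screen-wide mean plus 3 SD, cut at about 13% in these data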;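 note: signal is the Cy5 over europium emission ratio at 671 and 618 nm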
rCAG binder: r(CAG) repeat RNA binding. TO-PRO-1 dye displacement fluorescence. inhibition, % at 3 µM. actives 1.3% (n = 370,000). AID 651821;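 active = inhibition above the plate cutoff, the mean of all test compounds on that plate plus 3 SD, cut at about 35% in these data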;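 note: higher means more dye released from RNA so lower well fluorescence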
PG9 binder: binds the HIV-1 gp120 antibody PG9; inhibition, % at 6.7 µM; actives 0.43% (n = 360,000); TR-FRET gp120-PG9 antibody binding; in the data active = inhibition above about 8.5%
UHRF1 binding: UHRF1 methyl-DNA binding inhibition; Q96T88; UHRF1 binding to methylated oligo, TR-FRET; inhibition, % at 4.4 µM; actives 0.75% (n = 370,000); AID 687016; in the data active = inhibition above about 21%;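 note: UHRF1 SRA domain binding a hemimethylated CpG hairpin DNA probe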
Target sequence (Q96T88 whole entry, looked up, the tested form may be a part): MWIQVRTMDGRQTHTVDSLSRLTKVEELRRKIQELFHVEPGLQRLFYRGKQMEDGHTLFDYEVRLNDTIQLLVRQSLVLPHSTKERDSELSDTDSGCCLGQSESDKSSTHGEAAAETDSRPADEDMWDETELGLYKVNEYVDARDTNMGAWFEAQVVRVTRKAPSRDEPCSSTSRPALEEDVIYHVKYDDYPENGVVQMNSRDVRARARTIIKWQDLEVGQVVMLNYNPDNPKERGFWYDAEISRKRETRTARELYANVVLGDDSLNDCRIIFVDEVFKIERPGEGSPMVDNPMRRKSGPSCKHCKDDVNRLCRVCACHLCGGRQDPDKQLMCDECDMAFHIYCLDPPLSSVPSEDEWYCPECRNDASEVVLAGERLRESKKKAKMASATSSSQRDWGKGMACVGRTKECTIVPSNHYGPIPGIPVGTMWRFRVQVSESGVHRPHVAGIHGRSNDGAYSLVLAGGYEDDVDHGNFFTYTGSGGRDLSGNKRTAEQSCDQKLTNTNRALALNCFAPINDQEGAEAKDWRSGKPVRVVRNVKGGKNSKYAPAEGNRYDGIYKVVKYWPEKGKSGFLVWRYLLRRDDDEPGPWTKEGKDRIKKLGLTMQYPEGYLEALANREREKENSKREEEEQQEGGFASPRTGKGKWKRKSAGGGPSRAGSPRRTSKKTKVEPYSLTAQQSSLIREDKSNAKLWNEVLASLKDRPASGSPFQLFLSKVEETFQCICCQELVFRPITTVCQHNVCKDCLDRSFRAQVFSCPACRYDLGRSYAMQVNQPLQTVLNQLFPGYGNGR
DNMT1 inh: DNMT1 (human) enzyme inhibition. P26358. actives 0.83% (n = 360,000). DNMT1 molecular beacon, Hinp1I cleavage, fluorescence. inhibition (reported as % activation of signal), % at 10 µM; in the data active = inhibition above about 50%
rCAG binder conf: r(CAG) RNA repeat binding, confirmation | inhibition, % at 3 µM | TO-PRO-1 dye displacement fluorescence | shares compounds with rCAG binder | AID 652065 | actives 70% (n = 4,300);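 active = inhibition above a per-plate cutoff, the mean inhibition of sample wells plus 3 SD, cut at about 35% in these data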;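 note: loss of TO-PRO-1 fluorescence as compound displaces dye from 1x1 AA loop RNA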
dCAG dye counter: DNA CAG dye complex inhibition counter-screen. shares compounds with rCAG binder. d(CAG) DNA oligo TO-PRO-1 dye displacement, fluorescence. inhibition, % at 3 µM. actives 94% (n = 4,300);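 active = inhibition above its plate's cutoff, the mean test-well inhibition plus 3 SD, cut at about 4.8% in these data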;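 note: hits displace the dye from DNA and so lower well fluorescence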
Large screens that a line does not name were inactive (follow-up assays come after a bar, where shown). The list is not random: actives were taken first. Their share in the collection is about 3.5%.

O=C(OCC(=O)N(CCc1ccccc1)Cc1ccccc1)c1cccc(S(=O)(=O)N2CCOCC2)c1	none
C=CCN1[C@@H](C)COc2cc(N3CCCC3)ccc2S1(=O)=O	none (no result: PG9 binder, DNMT1 inh)
CC1CCCC(NC(=O)CSc2n[nH]c(=O)n2Cc2ccccc2)C1C (configuration not stated)	none
O=C(Nc1ccccc1C(=O)O)c1cc(S(=O)(=O)N2CCCCC2)c(Cl)cc1Cl	rCAG binder 70.2 | rCAG binder conf 61.6 | dCAG dye counter 20.1
O=C(O)CCn1cc(C2CC(c3ccccc3)=NN2c2ccccc2)c(-c2ccccc2)n1 (configuration not stated)	rCAG binder 54.9 | rCAG binder conf 61.6 | dCAG dye counter 21.7
COc1ccccc1-n1c(C)c(C(=O)O)c2cc(OC)c3ccccc3c21	rCAG binder 41 | rCAG binder conf inactive | dCAG dye counter 5.6
CCc1cc(C(=O)O)c(NC(=O)C(c2ccccc2)c2ccccc2)s1	rCAG binder 41.4 | rCAG binder conf 36.0 | dCAG dye counter 8.4
COc1cccc(C(O)c2nc(-c3ccc4ccccc4c3)cs2)c1 (configuration not stated)	none
CCOC(=O)c1c(NS(=O)(=O)c2cccc(OC)c2)sc2c1CCC2	rCAG binder 59.9 | rCAG binder conf 68.6 | dCAG dye counter 22.7
CC1CCCN(C(=O)C2COc3ccccc3O2)C1 (configuration not stated)	none
CC1(C(=O)NS(=O)(=O)C2CC2)CCCN(C(=O)/C=C/c2ccccc2)C1 (configuration not stated)	none
CCOC(=O)Cc1csc(NC(=O)CSc2nnc(C(C)C)n2CC)n1	none
O=C(CSc1nc2ccccc2o1)NC1CCS(=O)(=O)C1 (configuration not stated)	none
CCOc1ccc2nc(NC(=O)Nc3ccccc3)sc2c1	rCAG binder 50 | rCAG binder conf inactive | dCAG dye counter 20
CC(=O)[C@H]1CC[C@H]2[C@@H]3CC=C4C[C@@H](OS(=O)(=O)O)CC[C@]4(C)[C@H]3CC[C@]12C	rCAG binder 39.3 | rCAG binder conf 39.2 | dCAG dye counter 9.8
CC(C)c1cc(C(=O)O)c2ccccc2n1	rCAG binder 40 | rCAG binder conf inactive | dCAG dye counter inactive
CN(C(=O)CN1C(=O)NC(c2ccccc2)(c2ccccc2)C1=O)C1CCS(=O)(=O)C1 (configuration not stated)	none
CC(=O)O[C@H]1CC[C@@]2(C)C(=CC[C@H]3[C@@H]4CC[C@H](C(C)=O)[C@@]4(C)CC[C@@H]32)C1	none
Cc1cccc(/C=C2/SC(=O)N(Cc3ccccc3Cl)C2=O)n1	none
CCc1ccc(OCC(=O)NNC(=O)Cc2ccc(S(=O)(=O)N3CCOCC3)s2)cc1	none
COc1ccc(NC(=O)C(OC(=O)Cn2cnc3c2c(=O)n(C)c(=O)n3C)c2ccccc2)cc1Cl (configuration not stated)	none
COc1ccc2c(c1)CC=C1C2CCC2(C)C(=O)C(=NO)CC12 (configuration not stated)	none
CC(=O)CC[C@H]1CC[C@]2(CCCN(Cc3nccn3C)C2)O1	none (no result: PG9 binder, DNMT1 inh)
Cc1ccc(NC(=O)CSc2nc(O)cc(=O)n2-c2ccc(C)cc2)cc1	rCAG binder 41.8 | rCAG binder conf inactive | dCAG dye counter 6.3
FC(F)(F)Oc1cccc(Cn2ccc3ccc(-c4ccc5ccn(Cc6ccccc6)c5c4)cc32)c1	rCAG binder 55 (no result: PG9 binder, DNMT1 inh) | rCAG binder conf inactive | dCAG dye counter 8.9
Cc1cc(C)c2sc(NNC(=O)c3ccc(S(=O)(=O)N4CCc5ccccc5C4)cc3)nc2c1	LEDGF integ inh 19, rCAG binder 48 | rCAG binder conf 59 | dCAG dye counter 29
Cc1cccc(-n2c(O)c(C=Nc3ccccc3-c3n[nH]c(=S)[nH]c3=O)c3ccccc3c2=O)n1	rCAG binder 46 | rCAG binder conf 44 | dCAG dye counter 13
O=C(O)c1ccc(Cl)c(S(=O)(=O)N(Cc2ccccc2)c2ccccc2Cl)c1	rCAG binder 73 | rCAG binder conf 68 | dCAG dye counter 22
